Out of some 53,000 sequences screened, about 3,700 (7%) were called active. The sample as a whole holds a higher share of actives than the screen did. A number with no mark means an inactive call.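 Rule for the calls: active = gene knockdowns whose robust z-score for IL-1 alpha signal is at least 2 or at most -2, so actives lie on both sides; inactive = the rest.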
Test: Components of the Cytosolic LPS Sensing Pathway: Gene Identification via Genome-wide siRNA Screen;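 note: robust z of the log signal after scaling to non-targeting control siRNA wells of the plate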
Conditions: RAW264.7 macrophages, IL-1a HTRF, actives lie on both sides, screened at 100 nM (by protocol), cells primed 5 h with Pam3CSK4 first
Outline: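 Three distinct siRNAs per gene were tested singly at 100 nM in RAW264.7 macrophages. Following Pam3CSK4 priming and 24 hour LipidA transfection, IL-1a secretion was read by HTRF.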
For GGUGGUGAGCAUCUACUAUTT against Alox5, the z-score was 0.565.
For GGGCUAUAUAUAUUUCCACTT against Asns, the z-score was 2.75 (active).
For GGGAUUCAGAGUCAAGAUUTT against Thpo, the z-score was -0.275.
Work on GCUGAAGGCGACAAUGGAUTT against Ak2 yielded a z-score of -0.0901.
For GCUACAGGAUUUAUACAUGTT against Dhx29, the z-score was 0.865.
For GCGGCUUUACAAGGAUGACTT against Elob, the z-score was 2 (active).
Sequence GGGCAAGAACUACAUCUGCTT against Wdr18 has a z-score of -0.288.
With GGAGCAGGUUACCAGAAAATT against E130114P18Rik the z-score was 0.301.
GGAUUUCAUUCCAAACAUGTT against Hbs1l gave a z-score of -0.161.
In the case of CGGGCAGUACUAUGAUUUGTT against Ppp1cc, the z-score was 2.09 (active).
With CCAAGCGAAUGCUGGACAUTT against Cox4i1 the z-score was 3.44 (active).
In the case of GCAACUCAGAAUGUAGUGUTT against Gnai1, the z-score was 0.298.
For GGUGUGUAAUGUGCGUGAGTT against Ephb3, the z-score was 1.11.
In the case of GCAUGAUAUCAGUGGCAAGTT against Itga11, the z-score was -2.41 (active).
In the case of GGUCAUCAAGCAGUGCUAUTT against Ncstn, the z-score was 4.32 (active).
Sequence GGAAAAGGUGGCCUACACATT against Rhox11 has a z-score of -1.7.
Work on GCAAUAUUUCAGCACACUGTT against Txndc16 yielded a z-score of -1.08.
Work on CCUAUAGCAAUGGCAGCAGTT against Pkn1 yielded a z-score of -1.66.
With GGUACAAUCCCAGAUUUGATT against Smc3 the z-score was -2.37 (active).
Work on GGAUUUGUCAUCCACUUCUTT against Sez6 yielded a z-score of -1.79.
Sequence GGAUUUGCCUACACAUAUGTT against Nqo1 has a z-score of 0.362.
With GGACCUGCUCUUGGUCAUUTT against Fam118a the z-score was 0.461.
GGCUGGUGUAAAAGACACGTT against Nat14 gave a z-score of 0.142.
In the case of GGGUUUCUGUUAAUCCACATT against H3c8, the z-score was -1.38.
For GCUAGGAUUUCAGCAUAUATT against Adra1a, the z-score was 0.29.
For CCGGAAAACAAAAUUGCUATT against Obp1a, the z-score was 0.492.
With GGUUUUGGGCAAAAUUGAGTT against Edf1 the z-score was -0.899.
Sequence CCAUGAGUAUCAAGUCAAUTT against Septin9 has a z-score of 1.14.
In the case of GGCACUACCACAAGUAUAGTT against 1700073E17Rik, the z-score was 0.0893.
For CCAUUCCCGCAUCCAUGUGTT against Zfp672, the z-score was -2.23 (active).
GCAUCACUGGAUUGUGGAUTT against Tm9sf2 gave a z-score of 0.188.
For CCACAACUAUGAGUCUAUUTT against Ech1, the z-score was 2.05 (active).
With GCUCGAACAUCUCUUGGUCTT against Capn9 the z-score was 0.186.
Sequence GGGUUUGAUCAACAGAGCCTT against Id1 has a z-score of -0.64.
With CCAGUGGAAAUAACUUGUGTT against Fam53a the z-score was 1.58.
With GGUCCUUCGUAGUUGUGGUTT against Sp110 the z-score was 1.33.
With “GGGAUGCUGUCUUCUGUCATT against Prex1” the z-score was -3.39 (active).
For GGCAGCUAAGUACGUUCAUTT against Gba, the z-score was 0.177.
In the case of GGAGAUCAUGCUCAAGAACTT against Dgke, the z-score was 0.176.
Work on GGUGAUUUAUUCAGUUCAATT against Lmbrd2 yielded a z-score of -1.13.
For GCGGCAUGGACUUAGUAAATT against Fbxo5, the z-score was 3.11 (active).
For CGACCACAUUAUUGGGUUUTT against Senp8, the z-score was 2.62 (active).
For GGCAGUUUUGCAUGUGUGATT against Zfp654, the z-score was -2.23 (active).
Sequence GCUAGGUUGGAUAUAUAUGTT against Mypn has a z-score of -0.0247.
Work on GCCAAGAAAAUCAAGUCUCTT against Pknox2 yielded a z-score of 0.892.
GGCCAGAGAAGAUUACUUUTT against Ajuba gave a z-score of 1.03.
Work on GGCAUGAUUAUUGUGUUUGTT against Abcb11 yielded a z-score of 0.41.
For CCUUCUUGAAAACUCCAAGTT against Lum, the z-score was -0.862.
GGUCAGAAGAGAUCAAAAGTT against Ttc23 showed a z-score of -0.0386.
For “CCAACAUCUAGAGAGUCUGTT against Olfr1031”, the z-score was -1.36.
With CCAGAGUACAGUGUAGUCATT against Hspb6 the z-score was 0.508.
Sequence GCGGACUACUAUGCUAAAGTT against Tgfb1 has a z-score of 1.08.
Sequence GCCGUUCCCAUUAUCGUUUTT against Tmem87a has a z-score of -0.693.
Work on GGAGGUGUGGCAUCUGGAUTT against Gsn yielded a z-score of 1.19.
In the case of GGAGUGUUGCCAGUUCCUATT against Tctn2, the z-score was -0.434.
Sequence GGUUGAACUCAAAGUAAAGTT against Preb has a z-score of -1.18.
Work on GCUCCUAAUGAAAUGGUUUTT against Kif2a yielded a z-score of 1.41.
For GUCCCACACUGAUAAGAUUTT against Lcorl, the z-score was -0.602.
For GGGUUUCAACGGCUGUGACTT against Mef2d, the z-score was -2.73 (active).
With GGCCUUACUCUUAAGUUCUTT against Brf1 the z-score was 3.7 (active).
For GGAUCUUCUGGAUAGAAUGTT against Prc1, the z-score was 1.16.
Sequence GGAUGAAGGGACGAAUUCATT against Pcdha6 has a z-score of 0.635.
GGAGCUCUGGGACAAAUUCTT against Tbx20 gave a z-score of 1.34.
GGACCAUGAGACGAUGGGATT against Dysf showed a z-score of 0.167.
In the case of CCCACGAGGGAUAUAUCUGTT against Cd3d, the z-score was -0.994.
In the case of CCAAAGGUAUGCAGUAUGATT against Cdh4, the z-score was 0.131.
With CGUCACUGAUGUGGCUUUUTT against Plpp6 the z-score was 0.755.
Work on CCUCAAUUAUACCAAGAUUTT against Mapre3 yielded a z-score of -1.28.
GGGAGAAGAAUUUGAACAGTT against Ak1 showed a z-score of 0.557.
With GGAGAGAAGAUCAUUUCAATT against Ncam2 the z-score was 2.38 (active).
For GGUUCACAUCCUCCUCAGATT against Twist2, the z-score was 1.08.
For CCAUGUUCAGAAGAGAAUATT against Igsf11, the z-score was -1.69.
For UGGUCGGCUAGAUGAUGGATT against Wdr34, the z-score was -0.7.
In the case of GGCAUGAUGUUCAUGGAUATT against Nup62, the z-score was -2.04 (active).
In the case of GGCUCAAAGCCAAUCUGAATT against Recql4, the z-score was 2.06 (active).
With CGACUCCAUGUGGACUUAUTT against Gca the z-score was -1.16.
With GGGUGUUGAAAGACUUUUATT against Tnks the z-score was -0.122.
Work on CCAUUGUUUGACUCAAAACTT against Gjc3 yielded a z-score of 0.62.
With GGAGGAACUGGAUUCUUACTT against Eps8l3 the z-score was -0.348.
GCACUAGCUAAUAAUGCAATT against Oxsm gave a z-score of -1.54.
GGACUCUGAUCUCUAUCAGTT against Tac2 showed a z-score of -0.357.
For CGGGAGUAUCUGCUUCAGUTT against Ndufb4, the z-score was 0.336.
In the case of CCUGAAAUGCUAAGACUACTT against Gm5142, the z-score was 1.15.
Work on GGCUAUCUGAUUUUUGUUGTT against Nlrp3 yielded a z-score of -0.0259.
GCAACGCAACAGCAUUCCUTT against Psmg1 gave a z-score of 1.34.
GGACAGAGAACAAAUGACCTT against 4931417E11Rik showed a z-score of -1.91.
GGUCUUAUUUUGAAGUGUUTT against Cybb gave a z-score of 0.013.
In the case of GCCAUUUGAAGGCUUUUGUTT against D130079A08Rik, the z-score was -0.555.
In the case of “GGUGCAAGUUUUGGUGGGATT against Etfbkmt”, the z-score was 0.35.
With GGUUCCAUAGCAGACAAAATT against Mrpl24 the z-score was 0.513.
With GGAAUUGAAACCUGAUGUUTT against Srfbp1 the z-score was 0.239.
For GCCUCAGCAUUACCACUAUTT against Pof1b, the z-score was -1.86.
For GGAGCGAUUCACAAAUUACTT against Tapt1, the z-score was 3.05 (active).
GGUAACUCUCCUUAGCCAGTT against Klk10 gave a z-score of -0.0493.
GGAUUUCAACAGACAGGUGTT against Paip2b showed a z-score of 0.877.
With GUUUCCAUAUCCUUUAAGUTT against Lilr4b the z-score was 1.23.
GCUAAUCAACAAUGUCGCCTT against Atp5b gave a z-score of 0.781.
GGAACGAAGUCUGAAACACTT against A730018C14Rik gave a z-score of -1.89.
In the case of GGCUUAAUUACACAUGUUCTT against Il6, the z-score was -1.09.
In the case of GCUAUUGGAGGAAUGUAUCTT against Rasgrp4, the z-score was -1.51.
With GGAGAAUGGCCACGUAAAATT against Marcks the z-score was 0.294.
In the case of GAACACCCUGCCGACCAAATT against Tmsb10, the z-score was -0.242.
For GGGAAGAAAAUCAAACUCATT against Fabp1, the z-score was 0.504.
Work on GGUCAUUCAAGAGAUACUATT against Dennd10 yielded a z-score of -0.65.
For GGAGGAGUAUGAAGAGCUGTT against Poc5, the z-score was -0.0911.
For CGGAUUCAGUAUUAGCAAUTT against Ogt, the z-score was -2.4 (active).
GCACAAGCGAAGAAGUUUGTT against Ube2i showed a z-score of -0.0933.
For CCAUGCCCACUGGAUAGAUTT against Nat14, the z-score was -1.21.

Reference: PubChem BioAssay AID1508600 (Functional Genomics Laboratory (NCATS/FGL), 2020)
